Screening data deposited in PubChem BioAssay by National Center for Advancing Translational Sciences (NCATS).
Nrf2 inh = inhibitors of Nrf2 signaling. Potency, µM (top dose mostly 46 µM), without a hit: at the highest dose activity change, negative = inhibition, actives largely listed as inhibitors. 360,000 tested, 2.1% active. A549 ARE-Fluc reporter, luciferase luminescence, 18-24 h; also: % is scaled to controls: 0 for no effect and ±100 for the full control effect; nearly all actives have a fitted effect of over 60% in size
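A549 ARE_Fluc cells, 5000/well, 5% FBS OPTI-MEM; compounds in dose-response, 18-24 h at 37 °C/5% CO2; CellTiter-Fluor viability read (Ex 405/Em 525), then BugLite luciferase luminescence = Nrf2 activity.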
ATXN viability = reduces viability in counter-screen for ATXN expression inhibitors; S2 cells (HEK-293 line with an ATXN2-luciferase reporter) viability, CellTiter-Fluor protease fluorescence, 24 h; Potency, µM (series often up to 56.7 µM), hits mostly cytotoxic; 400,000 tested, 0.49% active; AID 651635; also: nearly all actives have a fitted effect of over 40% in size
Nrf2 activator = activates Nrf2 signaling; 410,000 tested, 0.31% active; AREc32 ARE-luciferase reporter (MCF7-derived line), luminescence, 24 h; Potency, µM (doses to about 46.1 µM), for inactives: top-dose activation, actives largely listed as activators; also: % of control where 0% means no effect; nearly all actives have a fitted effect of over 65% in size
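AREc32 cells carrying an ARE-driven firefly luciferase reporter were seeded at 1000 cells/well in OPTI-MEM with 5% FBS, then exposed to compound for 24 hr at 37 deg C. Luminescence was read with Steady-Glo after 30 min at RT.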
A549 tox-1 = A549 cytotoxicity, counter-screen for Nrf2 inhibitors; A549 ARE-Fluc cells, CellTiter-Fluor viability, 18-24 h; Potency, µM (highest dose often 46 µM), inactives show at the top dose activity change, negative = cytotoxicity, actives largely listed as inhibitors; 390,000 tested, 0.16% active; AID 504648; also: % is scaled to controls: 0 for no effect and ±100 for the full control effect
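A549 ARE_Fluc cells in 5% FBS OPTI-MEM were exposed to compounds in concentration-response for 18-24 h at 37 deg C. Viability was read by CellTiter-Fluor fluorescence (Ex 405/Em 525) after 30 min, before the luciferase read.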
ATXN2 expr inh = inhibitors of ATXN2 expression; HEK-293 ATXN2-luciferase reporter, luminescence, 24 h; Potency, µM (series often up to 57 µM), inactives show at the highest dose activity change, negative = inhibition, actives largely listed as inhibitors; 360,000 tested, 0.72% active; also: % is scaled to controls: 0 for no effect and ±100 for the full control effect; nearly all actives have a fitted effect of over 55% in size
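qHTS (up to 57 uM final) was run with 24 h compound exposure of reporter cells at 37 °C. Each well was multiplexed: SteadyGlo luminescence measured ATXN2-luciferase expression after a fluorogenic Gly-Phe-AFC viability readout (25 uM final).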
FLuc enzyme inh = blocks purified firefly luciferase in Nrf2 counterscreen. shares compounds with Nrf2 inh. purified firefly luciferase, luminescence inhibition. Potency, µM (series often up to 57.5 µM), without a hit: at the highest dose activity change, negative = inhibition, usual class: inhibitors. 1,400 tested, 4% active; also: % is scaled to controls: 0 for no effect and ±100 for the full control effect; nearly all actives have a fitted effect of over 65% in size
Target sequence (P08659 whole entry, looked up): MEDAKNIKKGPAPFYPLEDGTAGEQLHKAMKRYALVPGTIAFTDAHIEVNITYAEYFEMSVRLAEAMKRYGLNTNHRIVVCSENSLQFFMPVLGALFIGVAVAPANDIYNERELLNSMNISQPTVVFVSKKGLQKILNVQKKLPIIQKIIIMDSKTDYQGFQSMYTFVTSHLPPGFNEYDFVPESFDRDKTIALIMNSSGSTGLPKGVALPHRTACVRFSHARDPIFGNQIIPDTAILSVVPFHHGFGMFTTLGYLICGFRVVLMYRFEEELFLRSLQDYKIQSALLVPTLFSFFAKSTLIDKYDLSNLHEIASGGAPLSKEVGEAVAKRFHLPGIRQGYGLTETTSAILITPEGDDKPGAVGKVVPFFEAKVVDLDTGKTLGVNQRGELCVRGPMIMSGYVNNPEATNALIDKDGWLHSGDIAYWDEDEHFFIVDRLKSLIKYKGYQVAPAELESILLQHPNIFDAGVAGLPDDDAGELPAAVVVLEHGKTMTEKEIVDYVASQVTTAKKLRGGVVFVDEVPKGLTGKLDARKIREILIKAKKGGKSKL
A549 tox-2 = counter-screen for Nrf2 inhibitors: cytotoxicity in A549 ARE cells; shares compounds with Nrf2 inh; A549 ARE-Fluc cells, cytotoxicity counterscreen; Potency, µM (top dose mostly 46.1 µM), for inactives: top-dose activity change, negative = cytotoxicity, usual class: inhibitors; 1,400 tested, 2% active; AID 720523;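 also: cells exposed to compounds for 18 to 24 hours; % is scaled to controls: 0 for no effect and ±100 for the full control effect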
ARE-Fluc inh = confirmation of Nrf2 inhibitors in A549 ARE reporter cells. A549 ARE-firefly luciferase reporter, luminescence. shares compounds with Nrf2 inh. Potency, µM (series often up to 46.1 µM), without a hit: top-dose activity change, negative = inhibition, hits mostly inhibitors. 1,400 tested, 74% active; also: % is scaled to controls: 0 for no effect and ±100 for the full control effect; nearly all actives have a fitted effect of over 65% in size
Numbers without * were called inactive. This is a sample that favours compounds with a hit; in the whole collection about 2.9% have one here. Calls follow the shape of the dose curve; as a rule, active = well fitted curve in the direction sought with a large enough effect; inconclusive = small, poorly fitted or top-dose-only effect, or another doubt; inactive = no such curve, though single readings can be large; an effect the other way counts as inactive or inconclusive. Potency is read from the fitted curve at half-maximal effect.

`COC(=O)CCn1nnc(-c2ccc(C(C)C)cc2)n1` gave Nrf2 inh 0.52µM*, ATXN viability inactive, Nrf2 activator -2%, A549 tox-1 -1%, ATXN2 expr inh 0.5µM*, FLuc enzyme inh 11µM*, A549 tox-2 -1% and ARE-Fluc inh 0.58µM*.
For O=C(N/N=C(\c1ccccc1)c1cccnc1)c1cccc(F)c1 the results were Nrf2 inh 7.3µM*, ATXN viability inconclusive, Nrf2 activator inconclusive, A549 tox-1 inconclusive, ATXN2 expr inh inconclusive, FLuc enzyme inh -20%, A549 tox-2 inconclusive and ARE-Fluc inh 1.8µM*.
Screening Cc1csc(C)[n+]1CCC1CCCCC1 returned FLuc enzyme inh 4%, A549 tox-2 -8% and ARE-Fluc inh 15µM*.
For NNc1nc2sc3c(c2c(=O)n1Cc1ccccc1)CCC3 the results were Nrf2 inh 10%, ATXN viability inactive, Nrf2 activator 0%, A549 tox-1 2% and ATXN2 expr inh 0%.
COc1ccc(/C=C/c2ccccn2)cc1 was read as FLuc enzyme inh -2%, A549 tox-2 -30% and ARE-Fluc inh 2.3µM*.
`O=C(Cc1n[nH]c(=O)c2ccccc12)Nc1cccc(S(=O)(=O)N2CCCCCC2)c1` gave Nrf2 inh 9.2µM*, ATXN viability inactive, Nrf2 activator 4%, A549 tox-1 -14%, FLuc enzyme inh -2%, A549 tox-2 -7% and ARE-Fluc inh 9.2µM*.
`CC(C)(C)c1ccc(C(=O)N2CCCCCC2=O)cc1` gave Nrf2 inh 9.2µM*, ATXN viability inactive, Nrf2 activator -2%, A549 tox-1 -8%, ATXN2 expr inh 6.3µM*, FLuc enzyme inh inconclusive, A549 tox-2 -11% and ARE-Fluc inh 3.7µM*.
Screening Cc1nc(C(=O)NCC(=O)O)c(O)c2ccc(Oc3ccccc3)cc12 returned ATXN2 expr inh 23%.
`O=[N+]([O-])c1cc(Cl)cc2c1nc(NCCO)c1ccccc12` gave Nrf2 inh 1.3µM*, ATXN viability inactive, Nrf2 activator 8.9µM*, A549 tox-1 inconclusive, ATXN2 expr inh -38%, FLuc enzyme inh -1%, A549 tox-2 inconclusive and ARE-Fluc inh 0.73µM*.
Cc1cc(C)c(OC2(c3ccccc3)OC(=O)c3ccccc32)c(C)c1 (stereo unspecified) was read as Nrf2 inh 9.2µM*, ATXN viability inactive, Nrf2 activator 0%, A549 tox-1 -18%, ATXN2 expr inh -25%, FLuc enzyme inh 1%, A549 tox-2 8% and ARE-Fluc inh -3%.
Screening COc1ccc2c(CNCc3cccs3)c(C(=O)O)n(Cc3ccc(F)cc3)c2c1 returned Nrf2 inh -22%, ATXN viability inconclusive, Nrf2 activator 1%, A549 tox-1 inconclusive and ATXN2 expr inh -17%.
`O=c1c2ccccc2nc(N2CCN(c3cccc(Cl)c3)CC2)n1-c1ccccc1` gave Nrf2 inh inconclusive, Nrf2 activator 3% and A549 tox-1 -1%.
`CCOC(=O)c1sc2ccccc2c1OC(=O)c1ccccc1OC` gave Nrf2 inh 4.6µM*, ATXN viability inconclusive, Nrf2 activator 3%, A549 tox-1 -29%, FLuc enzyme inh -14%, A549 tox-2 -22% and ARE-Fluc inh inconclusive.
O=C(NCCc1nc2ccccc2n1CCOc1cccc2ccccc12)C1CCCCC1 was read as Nrf2 inh -20% and A549 tox-1 -3%.
For FC(F)(F)c1cnc(N2CCC(=NOCc3ccc(Cl)cc3)CC2)c(Cl)c1 the results were Nrf2 inh 8.2µM*, ATXN viability inactive, Nrf2 activator -1%, A549 tox-1 -25%, ATXN2 expr inh -13%, FLuc enzyme inh 1%, A549 tox-2 21% and ARE-Fluc inh 7%.
For Cc1noc2ncnc(N3CCCCC3)c12 the results were Nrf2 inh -8%, ATXN viability inactive, Nrf2 activator 0%, A549 tox-1 -1% and ATXN2 expr inh -23%.
Screening COc1cc(OC)c(OC)cc1CN1CCOc2ccc(CN3CCN(C(C)=O)CC3)cc2C1 returned ATXN viability inactive.
CC1Cc2ccccc2N1C(=O)CSc1nnc2c(n1)[nH]c1ccccc12 (stereo unspecified) was read as Nrf2 inh inconclusive, ATXN viability inactive, Nrf2 activator 1%, A549 tox-1 -3% and ATXN2 expr inh -16%.
CCOCCOC(=O)/C=C/c1ccc(OC)cc1 was read as ATXN viability inactive and ATXN2 expr inh 28%.
Screening Cc1ccc(S(=O)(=O)N2C[C@@H]3CCCC[C@@H]3[C@@H](C)[C@H]2c2cn(Cc3ccccc3)c3ncccc23)cc1 returned Nrf2 inh 5.2µM*, ATXN viability inactive, Nrf2 activator 0%, A549 tox-1 -11%, ATXN2 expr inh inconclusive, FLuc enzyme inh 3%, A549 tox-2 -13% and ARE-Fluc inh 5.2µM*.
